Screening data (PubChem)
Shiga toxin inh: blocks Shiga toxin action in Vero cells; inhibition, % at 38.7 µM; Vero cells, Shiga toxin protein synthesis inhibition reporter; 290,000 compounds, 9.2% hits; in the data active = inhibition mostly above about 28%, no sharp cut-off; inactive = mostly below about 43%; note: 0% is about no effect
CHX counter: counter-screen hit for Shiga toxin inhibitors, cycloheximide; 300,000 compounds, 12% hits; max response, %; cell reporter, cycloheximide protein synthesis inhibition counterscreen; in the data active = max response mostly above about 13%, no sharp cut-off; inactive = mostly below about 14%; note: read at 38.3 µM for the half of the compounds with a filed dose; 0% is about no effect
Giardia FBPA inh: Giardia lamblia aldolase inhibition; Potency, µM (doses to about 59.6 µM), for inactives: at the highest dose activity, negative = inhibition, hits mostly inhibitors; 290,000 compounds, 0.71% hits; A8B2U2; AID 2451; purified Giardia FBPA; note: potency is the fitted concentration of half-maximal effect; % is set by controls: 0 for no effect and ±100 for the full control effect; nearly all actives have a fitted effect of over 55% in size
Target sequence (A8B2U2 whole entry, looked up): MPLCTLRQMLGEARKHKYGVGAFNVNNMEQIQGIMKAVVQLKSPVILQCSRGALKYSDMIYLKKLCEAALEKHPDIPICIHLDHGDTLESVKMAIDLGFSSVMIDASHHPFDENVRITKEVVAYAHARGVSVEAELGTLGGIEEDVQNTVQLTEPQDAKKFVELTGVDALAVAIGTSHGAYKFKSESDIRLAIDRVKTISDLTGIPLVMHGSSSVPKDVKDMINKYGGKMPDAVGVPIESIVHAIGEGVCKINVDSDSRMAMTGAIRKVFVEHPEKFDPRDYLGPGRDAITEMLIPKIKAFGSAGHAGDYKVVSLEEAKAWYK
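Giardia FBPA (40 nM reagent) was preincubated 10 min at RT with compound (up to 57.5 uM final), then substrate plus GAPDH/TPI/NAD/arsenate coupling system with diaphorase/resazurin was added; resorufin fluorescence (525/598 nm) was read after 20 min.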
NS1 inh: inhibitors of influenza NS1 protein function | Potency, µM (titrated, usually from 46.1 µM), inactives show at the highest dose activity, positive = more growth | 270,000 compounds, 0.4% hits | AID 2326; calls by dose curve; note: potency is the fitted concentration of half-maximal effect; actives are rising curves; nearly all actives have a fitted effect of over 50% in size
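In this qHTS, NS1 from influenza A is expressed in budding yeast, where it slows growth. Cells are switched from glucose to 2% galactose medium (pH 6.0, -URA), treated with compound, and growth recovery is read at OD600.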
Pf growth 48h: P. falciparum growth inhibition at 48 hours (one generation) | 310,000 compounds, 5.9% hits | P. falciparum luciferase growth in erythrocytes, 48 h | Potency, µM (doses to about 28.7 µM), for the others: at the top dose activity change, negative = inhibition, usual class: inhibitors; note: potency is the fitted concentration of half-maximal effect; % is set by controls: 0 for no effect and ±100 for the full control effect
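Luciferase-expressing parasites in RBCs, 2% Hct / 0.1% parasitemia final; RPMI 1640 + 0.5% Albumax; 37 C, 5% CO2, one generation; luminescence read-out, lower signal = inhibition.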
Pf growth 96h: inhibits malaria parasite growth, 96 h. P. falciparum luciferase reporter growth, 96 h. Potency, µM (titrated, usually from 28.7 µM), inactives show at the highest dose activity change, negative = inhibition, usual class: inhibitors. 320,000 compounds, 6.9% hits; note: potency is the fitted concentration of half-maximal effect; % is set by controls: 0 for no effect and ±100 for the full control effect
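Plates of compound plus infected erythrocytes (2% hematocrit, 0.05% parasitemia final) incubate 96 hours, 37 C, 5% CO2. Detection reagent added; reduced luminescence from the parasites' luciferase reporter flags inhibition.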
Numbers without * were called inactive; [ ] = another dose, or the depositor's remark. Shown are actives, neighbours in structure and some others; about 21% of the full set was active somewhere. Unless noted, calls come from the whole dose curve; as a rule, active = well fitted curve in the direction sought with a large enough effect; inconclusive = small, poorly fitted or top-dose-only effect, or another doubt; inactive = no such curve, though single readings can be large; an effect the other way counts as inactive or inconclusive.

What do the screens show for `CCOc1ccc(-c2cc3nc(C4CCN(C(=O)OC(C)(C)C)CC4)c(C(=O)O)cn3n2)cc1`?
Shiga toxin inh: -5.2; CHX counter: 23.9*; Giardia FBPA inh: 0.6%; NS1 inh: 26.1%; Pf growth 48h: 0.465µM*; Pf growth 96h: inconclusive

How did O=C(Nc1nc2ccccc2s1)c1ccc(F)cc1 do in these assays?
Shiga toxin inh: 81.6*; CHX counter: 31.7*; Giardia FBPA inh: -11.5%; NS1 inh: -0.2%; Pf growth 48h: 112.7%; Pf growth 96h: 35.7%

What do the screens show for `COc1ccc(NC(=O)N2CCCc3cccc(C)c32)cc1`?
Shiga toxin inh: 11.5; CHX counter: 9.8; Giardia FBPA inh: 8.6%; NS1 inh: 3.9%; Pf growth 48h: -26.7%; Pf growth 96h: -24.1%

How did CC(C)C(=O)Nc1cccc(C(=O)Nc2ccc(S(=O)(=O)Nc3nccs3)cc2)c1 do in these assays?
Shiga toxin inh: 21.3; CHX counter: -0.9; Giardia FBPA inh: -3.6%; NS1 inh: 3.0%; Pf growth 48h: 12.5%; Pf growth 96h: 156.8%

How did O=C(C(=O)N1CCCC1CO)N1CCCC1CO (configuration not stated) do in these assays?
Shiga toxin inh: -8.7; CHX counter: -4.3; Giardia FBPA inh: -0.5%; NS1 inh: 6.2%; Pf growth 48h: 0.0%; Pf growth 96h: -8.5%

What do the screens show for `Cc1ccccc1OC(=O)C1C(c2ccccc2)C(C(=O)O)C1c1ccccc1` (configuration not stated)?
Shiga toxin inh: -5.0; CHX counter: -3.4; Giardia FBPA inh: 19.3%; NS1 inh: -1.0%; Pf growth 96h: 20.4%

How did O=C(CSCc1ccccc1)N1CCN(c2ccc(F)cc2)CC1 do in these assays?
Shiga toxin inh: 20.6; CHX counter: 45.4*; Giardia FBPA inh: 0.2%[12.9 µM]; NS1 inh: -159.7%; Pf growth 48h: 19.6%; Pf growth 96h: 24.8%

What do the screens show for `Nc1nc(-c2ccccc2)nc(-c2ccccc2O)n1`?
NS1 inh: -24.5%

What do the screens show for `COc1cccc(/C=C2\CCC(C3CCCC3)C2=O)c1` (configuration not stated)?
Shiga toxin inh: 83.5*; CHX counter: 51.2*; Giardia FBPA inh: 8.6%; NS1 inh: -10.9%; Pf growth 48h: 58.5%; Pf growth 96h: 40.0%

What do the screens show for `CC(=O)c1cccc(NC(=O)COC(=O)c2ccccc2C)c1`?
Shiga toxin inh: 109.7*; CHX counter: 61.7*; Giardia FBPA inh: 0.6%; NS1 inh: -24.9%; Pf growth 48h: 63.7%; Pf growth 96h: 88.6%

What do the screens show for `COc1ccc(F)cc1S(=O)(=O)n1nnc2ccccc21`?
Shiga toxin inh: 12.4; CHX counter: -0.5; Giardia FBPA inh: 2.7%; NS1 inh: -4.0%; Pf growth 48h: inconclusive; Pf growth 96h: 9.0%

What do the screens show for `Cc1cccc(OCC(=O)Nc2cc(NC(=O)COc3cccc(C)c3C)cc(C(=O)O)c2)c1C`?
Shiga toxin inh: 14.2; CHX counter: 8.8; Giardia FBPA inh: -3.7%; NS1 inh: 13.0%; Pf growth 48h: -1.5%; Pf growth 96h: inconclusive

What do the screens show for `O=C(/C=C/c1cccs1)N1CCN(c2ccccc2F)CC1`?
Shiga toxin inh: 63.4*; CHX counter: 14.9*; Giardia FBPA inh: 1.3%; NS1 inh: -10.5%; Pf growth 48h: -1.3%; Pf growth 96h: -6.1%

How did CCc1ccc(C(=O)CSC2=C(C#N)C(c3ccco3)C(C(C)=O)=C(C)N2)cc1 (configuration not stated) do in these assays?
Shiga toxin inh: 32.1; CHX counter: 30.1*; Giardia FBPA inh: -15.6%; NS1 inh: inconclusive; Pf growth 48h: inconclusive; Pf growth 96h: 36.9%

Results for Cc1c(OCC(=O)N[C@@H](Cc2c[nH]c3ccccc23)C(=O)O)ccc2c1oc(=O)c1ccccc12 ?
Shiga toxin inh: 53.5; CHX counter: -1.8; Giardia FBPA inh: 35.2%; NS1 inh: 14.4%; Pf growth 48h: 25.4%; Pf growth 96h: 12.6%

How did O=C(COc1ccc(Cl)cc1Br)Nc1nnc(C2CC2)s1 do in these assays?
Pf growth 48h: -8.4%; Pf growth 96h: -16.2%

How did CC(=O)c1cccc(NS(=O)(=O)c2ccc(C(=O)Nc3ccccc3)cc2)c1 do in these assays?
Shiga toxin inh: -21.6; CHX counter: 1.7; NS1 inh: 15.4%; Pf growth 48h: 16.3%; Pf growth 96h: 34.2%
